The full ranking holds about 5,800 sequences; the median of “enrichment r” is about 0.54, and the highest 2% start at about 16. Shown is part of a subset that was picked to be rich in the highest values.
B1: chr19:14119889:14120036:-|3pUTR|ENSG00000105011|msi1|FALSE|unique (ssRNA)
RNA: GGGAGUUCUACAGUCCGACGAUCAGCAGACCCACUCCAGCUUUCUGGUGUCACAGGCGGGAAUGUUAGUUAGUAGGUAGACUUAGAUCCCAUUUCUGUCCUGCUCCCAGGAAGAUUCUUAGGUCCUCUUCAAUCCAGCAGCCCCAACAGAGGAUUGAGCAUCA
B2: ENSG00000198589:be:win_3651|CDS|ENSG00000198589|bound_else_gene|NA|bound_elsewhere_windowed (ssRNA)
RNA: GGGAGUUCUACAGUCCGACGAUCCCUCACUAGAGAAACCAAAUUAAUUAAUGAUUGUCAUGGUAGUGUCUCUGAGGCUUCUUCUGAGCAAAAGAUUGCGAAGUUGGAUGUUUCCAAUGUUGCUACAGAUACUGAGAGGCUGGACAACAGAGGAUUGAGCAUCA
B3: ENSG00000165672:stop:overlap|stop_codon|ENSG00000165672|stop_codon|NA|stop_codon (ssRNA)
RNA: GGGAGUUCUACAGUCCGACGAUCCUCCUACGAUCAAGCCAAGUCCAGCUGCUUCCAAAGAGUACUUUCAGAAGGUAAAUCAGUAGAUCACCCAUGUGUAUCUGCACCUUCUCAACUGAGAGAAGAACCACAGUUGAAACCUGCCAACAGAGGAUUGAGCAUCA
B4: chr17:18209558:18209659:+|3pUTR|ENSG00000091542|msi1|FALSE|unique (ssRNA)
RNA: GGGAGUUCUACAGUCCGACGAUCGGUAGCUUCUAUCCACUCAGAUCCUGGAAGGCAGCAAGGUUUUGUGGAUCUAGAUUCAUUAGGAAUGUCUUCUUGUCAGCCAGGCCAGGACCCGGGCUUGCCAAGAGCAGAGGCCCUCCCCAACAGAGGAUUGAGCAUCA
B5: ENSG00000147536:stop:overlap|stop_codon|ENSG00000147536|stop_codon|NA|stop_codon (ssRNA)
RNA: GGGAGUUCUACAGUCCGACGAUCUCCGCUACGUCCUCAGCAGCUACUUGCGGUGUCGCCUCAUGAAGUUCCCAAACCAGAUCUAGAUUCUUACGUGUUUCUGAGAGUGAGAGAACGACAAGAAAACAUACUGGUAGAACCAGACAACAGAGGAUUGAGCAUCA
B6: ENSG00000113300:stop:overlap|stop_codon|ENSG00000113300|stop_codon|NA|stop_codon (ssRNA)
RNA: GGGAGUUCUACAGUCCGACGAUCUGGAGCUCUUACUGCCUUUCCUGCCCCAAGUCAACGGCAUCCACCUUCCUGGCAGGAGGUAGUCAAGCACCUUCAGAGGACAGCCUUGAUUCACUUGUAAACUUGUGAAAAUCUGAACAUCAACAGAGGAUUGAGCAUCA
B7: chr19:14119889:14120036:-|3pUTR|ENSG00000105011|msi1|total|mutant (ssRNA)
RNA: GGGAGUUCUACAGUCCGACGAUCAGCAGACCCACUCCAGCUUUCUGGUGUCACAGGCGGGAAUGUCCGUCCGCCGGCCGACUCCGAUCCCAUUUCUGUCCUGCUCCCAGGAAGAUUCUCCGGUCCUCUUCAAUCCAGCAGCCCCAACAGAGGAUUGAGCAUCA
B8: chr2:1633339:1633490:-|3pUTR|ENSG00000130508|msi1|total|mutant (ssRNA)
RNA: GGGAGUUCUACAGUCCGACGAUCUUCAUAAGCCACAUUCCGAAACAGGUUUGCUUUCAGCUGUCACUUGCACACAUACUGCCCCGUUGUGAACCAAAUGUGAAAAAACCUCCUUCAUCCCAUUGUGUAUCUGAUACCUGCCGACAACAGAGGAUUGAGCAUCA
B9: chr20:50583650:50583751:+|3pUTR|ENSG00000196396|msi1|FALSE|unique (ssRNA)
RNA: GGGAGUUCUACAGUCCGACGAUCUUCCUAAGCCUGUUGCUGAAGUCAUUGUCGCUCAGCAAUAGGGUGCAGUUUUCCAGGAAUAGGCAUUUGCCUAAUUCCUGGCAUGACACUCUAGUGACUUCCUGGUGAGGCCCAGCCUGUCAACAGAGGAUUGAGCAUCA
B10: chr8:17644361:17644462:-|3pUTR|ENSG00000129422|msi1|FALSE|bound_elsewhere (ssRNA)
RNA: GGGAGUUCUACAGUCCGACGAUCCAACAUUGUGAUGUCAGUAUUUACUAAUCUACAUUCAGUGGCUGUACAAAUAACAGCUGUAGUAAGAAGAGAUUCAGGAUGCUAGAGGUGAAUAUUUGGGUCAUUUACAUGUACACUACACAACAGAGGAUUGAGCAUCA
B11: chr15:44665791:44665971:-|CDS|ENSG00000229474|control|control|control (ssRNA)
RNA: GGGAGUUCUACAGUCCGACGAUCGAUCUGUUUGUUCUGGAAUACGUGUAUGUGGGAAGUUGAAUCAUCAGACACUAGCUACAUAGACUAUGUUUACAGGGAUCCAGAGAGUCUGAAGACAUUUCUUAUGCCUUUAUAUAUUGGCAACAGAGGAUUGAGCAUCA
B12: chr4:75800632:75800752:+|CDS|ENSG00000138768|unk|total|mutant (ssRNA)
RNA: GGGAGUUCUACAGUCCGACGAUCAAACAACUGAUUGAGAAGAGGAUUGGCAAAGAGAAUUUCACCGAGAAACCCGGAUUUAUCCGCAAACAUGAGUUGUAUUCCAGAGCAUCUCAGAAACCCCAGCCAAACUUUCCCAGUCCACAACAGAGGAUUGAGCAUCA
B13: chr3:45095346:45095568:-|CDS|ENSG00000163814|control|control|control (ssRNA)
RNA: GGGAGUUCUACAGUCCGACGAUCAAACAGAGCCGCAAGUUUGUCCCUGGCUGUUUCGUGUGUCUAGAAUCUCGGACCUGCAGUAGCAACCUCACCCUGACAUCUGGCUCCAAACACAAAAUCUCCUUCCUUUGUGAUGAUCUGCAACAGAGGAUUGAGCAUCA
B14: chr1:17407970:17408071:-|3pUTR|ENSG00000179051|msi1|total|mutant (ssRNA)
RNA: GGGAGUUCUACAGUCCGACGAUCGGGUACCGUUCUGCUGACCCAGCUCCCUUCCGUCACGUUUGCUUGGCUCUGGUACCAAACCGUUGGGAUUACCGAAGAGUCCCCUUCCUUGCGUGUCAGCACGGAUGCUGUGACUGCCACCAACAGAGGAUUGAGCAUCA
B15: chr9:19276226:19276327:+|CDS|ENSG00000137145|unk|total|mutant (ssRNA)
RNA: GGGAGUUCUACAGUCCGACGAUCCUUUGUCGCCGCUGGUCUCACUGACACAUCUACUCUUUUGGAUCAAGAAAUAAAUCGUUCCGAUACUAAGUCAACUGGACCUAAAGCUCCAAUUACAGACAUUGCCAUUAUUAUCAAAUCCAACAGAGGAUUGAGCAUCA

Biological target: MSI1 full-length (mouse, UniProt Q61474 1-362)
Experiment: nsRBNS (natural sequence RNA bind-n-seq); RBNS binding buffer (assumed for nsRBNS): 25 mM Tris pH 7.5, 150 mM KCl, 3 mM MgCl2, 0.01% Triton X-100, 500 ug/ml BSA, 20 U/ml SUPERase-In, 4 C; UNK is unkempt and MSI1 is Musashi-1; names of the RNAs are library labels; protein concentration not given here; high values mean tight binding

MSI1 full-length, sequence (Q61474 whole entry): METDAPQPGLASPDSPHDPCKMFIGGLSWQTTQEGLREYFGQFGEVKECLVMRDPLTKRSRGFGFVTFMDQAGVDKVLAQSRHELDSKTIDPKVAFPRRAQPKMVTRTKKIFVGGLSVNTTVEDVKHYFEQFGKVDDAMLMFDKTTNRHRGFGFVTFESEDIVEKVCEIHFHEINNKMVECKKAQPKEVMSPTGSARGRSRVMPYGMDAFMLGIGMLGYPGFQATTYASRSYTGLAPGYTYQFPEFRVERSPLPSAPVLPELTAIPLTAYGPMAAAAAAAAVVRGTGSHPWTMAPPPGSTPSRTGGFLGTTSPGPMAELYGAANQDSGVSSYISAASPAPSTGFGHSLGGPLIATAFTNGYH

Binder	binding signal [enrichment R]
B1	38.2
B2	0.605
B3	0.684
B4	1.93
B5	26.3
B6	38.7
B7	0.641
B8	0.388
B9	0.237
B10	0.442
B11	0.282
B12	0.541
B13	0.476
B14	0.479
B15	0.315
